The target of experiment [1] is Mitogen-activated protein kinase 3 (Homo sapiens) (UniProt P27361). The conditions noted are these: at 1 µM.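 Further: values are mean percent inhibition of MAPK3.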
The target of experiment [2] is SRSF protein kinase 3 (Homo sapiens) (UniProt Q9UPE1). The conditions noted are these: at 0.1 µM.
For experiment [3] the target is unchanged. The conditions noted are these: at 1 µM.
The target in experiment [4] is Mitogen-activated protein kinase 14 (Homo sapiens) (UniProt Q16539). The note with it: at 0.1 µM.
For experiment [5] the target is unchanged. The conditions noted are these: at 1 µM.
Experiment [6] deals with Mitogen-activated protein kinase 11 (Homo sapiens) (UniProt Q15759). The conditions noted are these: at 0.1 µM.
Experiment [7] has the same target. The conditions noted are these: at 1 µM.
In experiment [8] the target is T1, Mitogen-activated protein kinase 13 (Homo sapiens) (UniProt O15264).
T1 sequence (whole entry): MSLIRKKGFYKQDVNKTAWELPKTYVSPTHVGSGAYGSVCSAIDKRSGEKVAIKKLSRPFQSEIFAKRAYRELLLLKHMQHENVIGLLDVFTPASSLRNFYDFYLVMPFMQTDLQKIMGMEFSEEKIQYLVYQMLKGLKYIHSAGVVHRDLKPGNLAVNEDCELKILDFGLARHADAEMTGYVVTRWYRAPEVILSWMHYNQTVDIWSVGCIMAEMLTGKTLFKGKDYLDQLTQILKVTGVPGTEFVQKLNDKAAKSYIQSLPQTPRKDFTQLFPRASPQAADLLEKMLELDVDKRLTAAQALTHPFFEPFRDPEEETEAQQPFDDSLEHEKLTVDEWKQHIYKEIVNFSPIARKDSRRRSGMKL
The note with it: at 0.1 µM.

The target of experiment [9] is T1, Mitogen-activated protein kinase 13 (Homo sapiens). The note with it: at 1 µM.
In experiment [10] the target is T2, Mitogen-activated protein kinase 12 (Homo sapiens) (UniProt P53778).
T2 sequence (whole entry): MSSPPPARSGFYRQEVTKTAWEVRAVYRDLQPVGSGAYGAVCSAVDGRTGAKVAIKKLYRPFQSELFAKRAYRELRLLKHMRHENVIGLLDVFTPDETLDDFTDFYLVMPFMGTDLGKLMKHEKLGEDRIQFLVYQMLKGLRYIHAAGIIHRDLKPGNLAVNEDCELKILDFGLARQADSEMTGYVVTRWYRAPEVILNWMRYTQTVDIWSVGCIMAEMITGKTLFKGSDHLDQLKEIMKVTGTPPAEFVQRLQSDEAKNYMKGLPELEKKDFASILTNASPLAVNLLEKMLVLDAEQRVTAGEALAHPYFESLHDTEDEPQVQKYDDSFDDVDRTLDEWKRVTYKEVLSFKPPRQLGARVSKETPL
The note with it: at 0.1 µM.

The target of experiment [11] is T2, Mitogen-activated protein kinase 12 (Homo sapiens). The note with it: at 1 µM.
Experiment [12] deals with SRSF protein kinase 1 (Homo sapiens) (UniProt Q96SB4). The note with it: at 0.1 µM.
Experiment [13] has the same target. The note with it: at 1 µM.
Experiment [14] addresses Phosphatidylinositol 4,5-bisphosphate 3-kinase catalytic subunit alpha isoform (Homo sapiens) (UniProt P42336). The note with it: at 0.1 µM.
The target is the same in experiment [15]. The conditions noted are these: at 1 µM.
The target of experiment [16] is T3, Phosphatidylinositol 4,5-bisphosphate 3-kinase catalytic subunit delta isoform (Homo sapiens) (UniProt O00329).
T3 sequence (whole entry): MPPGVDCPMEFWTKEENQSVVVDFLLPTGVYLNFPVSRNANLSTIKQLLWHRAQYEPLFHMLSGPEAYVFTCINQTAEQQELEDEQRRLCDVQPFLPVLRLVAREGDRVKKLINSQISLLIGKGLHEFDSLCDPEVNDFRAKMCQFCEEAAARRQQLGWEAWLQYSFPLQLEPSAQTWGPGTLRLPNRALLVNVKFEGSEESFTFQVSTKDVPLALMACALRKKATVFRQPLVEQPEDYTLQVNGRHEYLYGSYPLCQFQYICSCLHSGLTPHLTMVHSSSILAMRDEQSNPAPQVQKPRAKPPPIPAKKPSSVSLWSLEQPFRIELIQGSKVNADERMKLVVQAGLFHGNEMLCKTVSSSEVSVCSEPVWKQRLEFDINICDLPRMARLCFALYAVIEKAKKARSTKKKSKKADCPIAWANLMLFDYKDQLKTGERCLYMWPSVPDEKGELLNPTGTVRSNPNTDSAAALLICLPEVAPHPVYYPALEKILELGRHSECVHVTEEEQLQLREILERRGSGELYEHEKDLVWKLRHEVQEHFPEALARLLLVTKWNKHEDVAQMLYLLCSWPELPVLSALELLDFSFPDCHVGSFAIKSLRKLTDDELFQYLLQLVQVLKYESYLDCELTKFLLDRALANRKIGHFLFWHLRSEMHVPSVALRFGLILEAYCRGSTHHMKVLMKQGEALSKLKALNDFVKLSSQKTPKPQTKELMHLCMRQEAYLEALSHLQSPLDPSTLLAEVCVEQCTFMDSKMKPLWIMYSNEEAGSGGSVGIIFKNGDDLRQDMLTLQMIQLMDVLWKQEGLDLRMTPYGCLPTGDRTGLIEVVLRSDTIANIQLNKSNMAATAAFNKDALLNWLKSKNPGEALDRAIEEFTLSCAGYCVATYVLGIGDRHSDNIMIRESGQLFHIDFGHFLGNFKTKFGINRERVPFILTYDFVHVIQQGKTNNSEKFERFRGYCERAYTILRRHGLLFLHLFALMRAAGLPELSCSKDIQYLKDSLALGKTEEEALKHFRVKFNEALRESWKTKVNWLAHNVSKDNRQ
The conditions noted are these: at 0.1 µM.

Experiment [17] addresses T3, Phosphatidylinositol 4,5-bisphosphate 3-kinase catalytic subunit delta isoform (Homo sapiens). The conditions noted are these: at 1 µM.
Experiment [18] has as its target Phosphatidylinositol 4-kinase beta (Homo sapiens) (UniProt Q9UBF8). The conditions noted are these: at 0.1 µM.
Experiment [19] shares this target. The conditions noted are these: at 1 µM.
Experiment [20] concerns the target Sphingosine kinase 1 (Homo sapiens) (UniProt Q9NYA1). The note with it: at 0.1 µM.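 Further: mean percent inhibition of SPHK1 activity, measured within the GSK PKIS screening panel.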

Sequence of SRSF protein kinase 3 (Homo sapiens) (Q9UPE1 whole entry): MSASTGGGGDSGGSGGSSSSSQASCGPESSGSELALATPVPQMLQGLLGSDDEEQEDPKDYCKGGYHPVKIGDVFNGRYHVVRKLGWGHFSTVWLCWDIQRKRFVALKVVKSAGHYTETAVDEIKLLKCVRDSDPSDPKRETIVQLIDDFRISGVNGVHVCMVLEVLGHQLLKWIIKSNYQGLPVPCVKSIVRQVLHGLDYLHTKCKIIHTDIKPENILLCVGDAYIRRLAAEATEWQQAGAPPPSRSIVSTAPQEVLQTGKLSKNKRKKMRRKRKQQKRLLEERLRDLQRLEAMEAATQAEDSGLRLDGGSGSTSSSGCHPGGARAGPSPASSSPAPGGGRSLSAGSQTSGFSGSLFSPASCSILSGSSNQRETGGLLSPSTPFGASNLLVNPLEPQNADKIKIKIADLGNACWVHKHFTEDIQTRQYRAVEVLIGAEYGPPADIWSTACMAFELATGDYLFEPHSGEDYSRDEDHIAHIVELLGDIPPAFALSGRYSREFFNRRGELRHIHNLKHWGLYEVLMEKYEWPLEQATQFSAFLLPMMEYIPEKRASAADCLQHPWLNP
Sequence of Mitogen-activated protein kinase 14 (Homo sapiens) (Q16539 whole entry): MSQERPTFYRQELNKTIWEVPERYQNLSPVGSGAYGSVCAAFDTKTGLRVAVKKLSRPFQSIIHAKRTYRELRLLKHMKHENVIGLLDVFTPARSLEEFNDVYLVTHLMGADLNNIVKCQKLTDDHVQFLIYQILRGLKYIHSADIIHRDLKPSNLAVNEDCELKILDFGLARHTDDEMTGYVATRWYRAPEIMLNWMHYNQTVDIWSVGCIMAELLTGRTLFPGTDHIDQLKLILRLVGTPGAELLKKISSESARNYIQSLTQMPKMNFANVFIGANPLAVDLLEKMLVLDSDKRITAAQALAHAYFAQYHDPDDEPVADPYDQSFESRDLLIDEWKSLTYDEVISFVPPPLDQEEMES
Sequence of Mitogen-activated protein kinase 3 (Homo sapiens) (P27361 whole entry): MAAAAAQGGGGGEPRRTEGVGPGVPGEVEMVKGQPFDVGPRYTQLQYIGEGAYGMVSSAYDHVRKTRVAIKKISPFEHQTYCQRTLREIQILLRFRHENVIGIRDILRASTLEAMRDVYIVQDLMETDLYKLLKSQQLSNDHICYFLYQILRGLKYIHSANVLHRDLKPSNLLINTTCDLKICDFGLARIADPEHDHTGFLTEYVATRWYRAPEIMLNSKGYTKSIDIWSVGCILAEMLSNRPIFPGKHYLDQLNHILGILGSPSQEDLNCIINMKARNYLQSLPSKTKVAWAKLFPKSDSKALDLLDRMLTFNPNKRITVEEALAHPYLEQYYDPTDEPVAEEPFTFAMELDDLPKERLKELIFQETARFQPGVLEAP
Sequence of SRSF protein kinase 1 (Homo sapiens) (Q96SB4 whole entry): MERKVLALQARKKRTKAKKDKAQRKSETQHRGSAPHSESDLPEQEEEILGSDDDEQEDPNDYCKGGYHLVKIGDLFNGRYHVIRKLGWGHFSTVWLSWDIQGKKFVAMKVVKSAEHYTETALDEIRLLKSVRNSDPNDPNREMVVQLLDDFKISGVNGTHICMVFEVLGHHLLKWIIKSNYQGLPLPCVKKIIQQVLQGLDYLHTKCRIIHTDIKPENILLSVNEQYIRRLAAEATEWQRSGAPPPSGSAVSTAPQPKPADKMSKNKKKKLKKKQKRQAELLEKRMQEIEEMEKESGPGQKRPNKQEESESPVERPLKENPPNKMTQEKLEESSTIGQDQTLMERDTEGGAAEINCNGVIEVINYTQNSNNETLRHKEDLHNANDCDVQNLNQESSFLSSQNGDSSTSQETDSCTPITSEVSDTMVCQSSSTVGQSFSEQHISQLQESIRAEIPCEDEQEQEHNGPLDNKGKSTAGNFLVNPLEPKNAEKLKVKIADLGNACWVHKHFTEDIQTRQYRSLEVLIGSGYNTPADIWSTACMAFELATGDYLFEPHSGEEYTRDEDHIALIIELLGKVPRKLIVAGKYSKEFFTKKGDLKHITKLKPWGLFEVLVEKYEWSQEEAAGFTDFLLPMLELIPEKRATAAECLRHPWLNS
Sequence of Sphingosine kinase 1 (Homo sapiens) (Q9NYA1 whole entry): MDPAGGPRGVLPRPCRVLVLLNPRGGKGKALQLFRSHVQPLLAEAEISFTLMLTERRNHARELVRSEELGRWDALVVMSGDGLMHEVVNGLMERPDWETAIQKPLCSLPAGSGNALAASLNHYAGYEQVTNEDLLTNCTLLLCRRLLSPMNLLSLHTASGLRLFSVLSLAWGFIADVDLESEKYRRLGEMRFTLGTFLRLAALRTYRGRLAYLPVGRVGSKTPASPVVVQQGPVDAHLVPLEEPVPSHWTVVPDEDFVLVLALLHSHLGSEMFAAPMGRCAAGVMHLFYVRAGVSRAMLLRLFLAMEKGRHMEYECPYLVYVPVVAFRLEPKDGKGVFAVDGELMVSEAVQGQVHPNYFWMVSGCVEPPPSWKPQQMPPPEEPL
Sequence of Mitogen-activated protein kinase 11 (Homo sapiens) (Q15759 whole entry): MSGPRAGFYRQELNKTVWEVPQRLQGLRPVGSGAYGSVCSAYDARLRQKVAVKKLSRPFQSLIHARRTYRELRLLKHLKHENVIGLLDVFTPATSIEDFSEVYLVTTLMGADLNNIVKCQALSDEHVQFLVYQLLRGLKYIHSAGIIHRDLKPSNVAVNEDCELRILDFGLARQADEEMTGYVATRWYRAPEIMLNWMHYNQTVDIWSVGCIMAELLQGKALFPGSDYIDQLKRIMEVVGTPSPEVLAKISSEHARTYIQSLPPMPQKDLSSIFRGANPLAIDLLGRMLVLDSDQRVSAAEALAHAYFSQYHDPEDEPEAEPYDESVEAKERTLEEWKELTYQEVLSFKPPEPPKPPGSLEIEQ
Sequence of Phosphatidylinositol 4-kinase beta (Homo sapiens) (Q9UBF8 2-816 limits assumed): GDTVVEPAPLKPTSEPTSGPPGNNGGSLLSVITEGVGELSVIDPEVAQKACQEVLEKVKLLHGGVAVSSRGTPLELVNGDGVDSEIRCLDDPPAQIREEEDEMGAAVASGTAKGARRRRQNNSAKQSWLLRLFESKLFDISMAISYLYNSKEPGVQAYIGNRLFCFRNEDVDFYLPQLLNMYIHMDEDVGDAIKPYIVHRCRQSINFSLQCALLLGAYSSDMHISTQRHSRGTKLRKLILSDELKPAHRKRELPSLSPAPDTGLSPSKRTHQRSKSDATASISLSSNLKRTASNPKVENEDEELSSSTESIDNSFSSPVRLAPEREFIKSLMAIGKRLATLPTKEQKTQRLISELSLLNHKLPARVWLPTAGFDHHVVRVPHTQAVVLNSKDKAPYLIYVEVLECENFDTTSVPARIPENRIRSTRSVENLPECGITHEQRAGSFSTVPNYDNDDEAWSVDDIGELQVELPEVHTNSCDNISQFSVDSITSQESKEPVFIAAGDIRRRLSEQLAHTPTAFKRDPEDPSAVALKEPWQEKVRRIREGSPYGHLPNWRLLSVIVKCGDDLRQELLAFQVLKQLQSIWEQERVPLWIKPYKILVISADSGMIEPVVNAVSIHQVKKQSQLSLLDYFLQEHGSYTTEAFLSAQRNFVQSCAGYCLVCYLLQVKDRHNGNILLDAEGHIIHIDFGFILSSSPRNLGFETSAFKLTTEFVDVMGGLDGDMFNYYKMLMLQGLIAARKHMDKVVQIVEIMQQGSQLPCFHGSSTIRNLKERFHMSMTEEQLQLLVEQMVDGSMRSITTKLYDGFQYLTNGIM
Sequence of Phosphatidylinositol 4,5-bisphosphate 3-kinase catalytic subunit alpha isoform (Homo sapiens) (P42336 whole entry, canonical isoform): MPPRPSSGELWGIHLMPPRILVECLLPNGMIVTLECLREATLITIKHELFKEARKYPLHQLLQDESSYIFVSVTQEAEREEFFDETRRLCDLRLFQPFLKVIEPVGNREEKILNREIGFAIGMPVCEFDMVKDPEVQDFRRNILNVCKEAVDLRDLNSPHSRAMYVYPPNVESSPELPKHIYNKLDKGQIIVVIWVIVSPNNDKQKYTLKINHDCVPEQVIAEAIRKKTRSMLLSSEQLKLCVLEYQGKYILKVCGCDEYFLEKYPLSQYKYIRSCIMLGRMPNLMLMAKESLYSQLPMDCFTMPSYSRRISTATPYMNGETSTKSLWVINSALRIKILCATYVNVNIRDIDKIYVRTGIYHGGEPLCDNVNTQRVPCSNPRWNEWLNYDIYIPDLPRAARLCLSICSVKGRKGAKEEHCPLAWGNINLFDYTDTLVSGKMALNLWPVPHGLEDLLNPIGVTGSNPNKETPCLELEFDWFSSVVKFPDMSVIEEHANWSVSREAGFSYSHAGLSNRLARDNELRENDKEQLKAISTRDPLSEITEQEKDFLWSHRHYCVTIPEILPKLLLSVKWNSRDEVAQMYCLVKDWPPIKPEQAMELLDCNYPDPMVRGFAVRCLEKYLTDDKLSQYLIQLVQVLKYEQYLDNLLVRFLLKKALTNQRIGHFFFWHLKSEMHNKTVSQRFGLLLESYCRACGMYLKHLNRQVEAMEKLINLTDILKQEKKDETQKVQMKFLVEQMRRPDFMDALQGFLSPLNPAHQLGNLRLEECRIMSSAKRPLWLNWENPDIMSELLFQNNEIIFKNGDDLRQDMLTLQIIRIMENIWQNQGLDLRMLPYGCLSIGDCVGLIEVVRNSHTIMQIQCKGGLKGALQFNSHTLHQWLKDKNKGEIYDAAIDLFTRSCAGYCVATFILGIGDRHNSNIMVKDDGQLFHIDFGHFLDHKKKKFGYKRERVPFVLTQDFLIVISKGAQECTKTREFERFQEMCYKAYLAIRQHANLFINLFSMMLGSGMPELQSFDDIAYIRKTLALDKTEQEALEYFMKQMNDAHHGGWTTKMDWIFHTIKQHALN

As for `ON=C1CCc2cc(-c3nc(C4CCNCC4)[nH]c3-c3ccncc3)ccc21`, the inhibition in experiment [1] was 0.97%; in [2] it was -1.32%; in experiment [3], -2.19%; in experiment [4], 25.4%; in experiment [5], 73.7%; in experiment [6], 7.03%. Besides, the inhibition in experiment [7] is 33.1%; in experiment [8], -0.29%; in [9], 0.95%; in experiment [10] it was 1.31%; in experiment [11], 1%; in experiment [12], -1.62%. Besides, the inhibition in experiment [13] was -5.28%; in experiment [14], -1.04%; in experiment [15], 0%; in experiment [16] it was 0.31%; in experiment [17] it was 3.08%; in experiment [18] it was 2.07%. Further, the inhibition in experiment [19] is -0.63%; in experiment [20], -1.16%.
In the case of `Nc1nccc(-c2c(-c3ccc(F)cc3)nn3cc(C(F)(F)F)ccc23)n1`, the inhibition was 2.32% in [1]; -1.48% in experiment [2]; -1.99% in experiment [3]; 7.89% in experiment [4]; 47.2% in [5]; 4.49% in experiment [6]. Moreover, the inhibition in experiment [7] was 10.5%; in [8], 0.69%; in experiment [9] it was -1.62%; in experiment [10] it was 1.12%; in experiment [11], 1.01%; in experiment [12] it was -0.96%. Further, the inhibition in [13] is -1.1%; in [14] it was 0.15%; in [15] it was 0.75%; in experiment [16], 0.55%; in experiment [17], 0.3%; in [18], -4.79%. The inhibition in experiment [19] was -4.51%; in [20], 4.09%.
As to `CN(C)c1cc2c(Nc3ccc4c(cnn4Cc4ccccc4)c3)ncnc2cn1`, the inhibition in experiment [1] is -0.93%; in [2] it was -1.42%; in experiment [3] it was -0.9%; in [4], 5.84%; in experiment [5] it was 8.31%; in experiment [6], 2.35%. Also, the inhibition is 4.06% in experiment [7]; 0.05% in [8]; 2.47% in [9]; 1.3% in [10]; 1.89% in [11]; -2.31% in [12]. The inhibition in experiment [13] was -3.59%; in experiment [14] it was 1.32%; in experiment [15], 1.28%; in [16], 0.82%; in [17] it was 3.28%; in [18], -1.83%. The inhibition amounted to 7.07% in [19] and 0.08% in [20].
`N#Cc1c(NC(=O)c2ccccc2F)sc2c1CCCC2`: the inhibition in [1] is -1.26%; in experiment [2], -1.34%; in experiment [3], -0.38%; in experiment [4] it was -1.85%; in experiment [5], -1.18%; in experiment [6], 0.63%. Moreover, the inhibition in [7] was 2.26%; in [8], -1.92%; in experiment [9], -2.71%; in [10] it was -1.2%; in experiment [11], -0.74%; in [12] it was -1.54%. Moreover, the inhibition in experiment [13] is -0.64%; in [14], -2.15%; in [15], -1.29%; in experiment [16], 1.85%; in experiment [17], 2.06%; in experiment [18], 0.79%. Moreover, the figures for the inhibition in experiment [19] and in experiment [20] were 2.03% and 0.86%, respectively.
Consider `OCc1ccc(-c2nc(-c3ccccn3)c(-c3ccc4c(c3)OCO4)[nH]2)cc1`, for which the inhibition was 1.38% in experiment [1]; 1.23% in experiment [2]; -0.15% in experiment [3]; 4.43% in experiment [4]; 14.9% in [5]; 4.13% in experiment [6]. Moreover, the inhibition in experiment [7] is 4.4%; in experiment [8], 3.05%; in experiment [9], 4.05%; in experiment [10], 0.63%; in experiment [11], 2.49%; in [12], -1.33%. Further, the inhibition in [13] is -3.19%; in experiment [14] it was 3.36%; in [15], 2.23%; in experiment [16], 1.52%; in [17], 3.07%; in experiment [18] it was -1.63%. The inhibition in experiment [19] is -0.21%; in [20], 0%.
Consider `NS(=O)(=O)c1ccc(Nc2cc(-c3cccc(O)c3)n[nH]2)cc1`, for which the inhibition is 3.73% in experiment [1]; 0.13% in experiment [2]; -0.83% in experiment [3]; 4.9% in experiment [4]; 9.21% in [5]; 7.39% in experiment [6]. Moreover, the inhibition is 9.77% in experiment [7]; 2.03% in [8]; 7.23% in experiment [9]; 3.84% in experiment [10]; 3.15% in experiment [11]; -3.05% in experiment [12]. Besides, the inhibition in experiment [13] is -2.8%; in experiment [14], 4.26%; in experiment [15] it was 7.56%; in experiment [16] it was 2.48%; in experiment [17], 4.98%; in experiment [18], -1.18%. The inhibition is -1.14% in experiment [19] and 1.67% in experiment [20].
In the case of `Cc1ccc2c(-c3ccnc(Nc4cccc(C(F)(F)F)c4)n3)c(-c3ccccc3)nn2n1`, the inhibition was 8.27% in [1]; 0.34% in experiment [2]; -0.19% in experiment [3]; 37.5% in experiment [4]; 73.5% in experiment [5]; 6.89% in [6]. The inhibition in experiment [7] was 45.1%; in [8] it was 4.66%; in experiment [9], 6.13%; in [10] it was 3.8%; in [11] it was 5.59%; in experiment [12], -3.32%. Also, the inhibition was -2.03% in experiment [13]; 3.95% in [14]; 5.13% in [15]; 0.26% in experiment [16]; 2% in [17]; 0.44% in [18]. Further, the results for the inhibition in experiment [19] and in [20] were -2.31% and 0.67%, respectively.

Source of the values: ChEMBL document CHEMBL1961873, “Compounds: GSK PKIS; Assays: Nanosyn kinase panel” (2012).
